Bioassay records deposited in PubChem by The Scripps Research Institute Molecular Screening Center.
In the library only some 4.1% were active in any assay of this set; here they are far more common.
ssDAF-12 act – activators of S. stercoralis DAF-12 nuclear receptor. HEK293 ssDAF-12/GRIP1 lit1-tk-luc reporter, luminescence; % of 3 µM dafachronic acid response. actives 1% (n = 370,000). activation, % at 6.8 µM;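 active means activation above the mean over all tested compounds plus 3 SD, cut at about 0.9% in these data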;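 further: 0% = DMSO-only wells and 100% = 3 µM delta7-dafachronic acid wells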
hcDAF-12 act – activates DAF-12 receptor from parasite H. contortus | HEK293 hcDAF-12 lit1-tk-luc reporter, luminescence; 0% DMSO, 100% Δ7-dafachronic acid | activation, % at 6.8 µM | AID 652067 | actives 1.4% (n = 370,000);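 active means activation above the mean of all tested compounds plus 3 SD, cut at about 5.5% in these data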;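 further: 100% = response to 3 µM Δ7-dafachronic acid high control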
hgDAF12 agonist – agonists of H. glycines DAF-12 nuclear receptor; HEK293 GAL4-hgDAF12 UAS-luciferase reporter, agonist luminescence; normalized to butyrate control; activation, % at 6.8 µM; actives 1.8% (n = 370,000); AID 687014;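 active means activation above a cutoff set at the mean of all screened compounds plus 3 SD, cut at about 10% in these data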;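 further: 0% = DMSO wells and 100% = sodium butyrate wells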
DAX1 inh-1 – inhibitors of DAX1 repression of SF-1 activated StAR promoter | actives 1.1% (n = 370,000) | AID 652010 | HEK293T StAR-luciferase reporter, SF-1/DAX-1 repression relief | inhibition, % at 6.8 µM;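 active means inhibition above the mean over all tested compounds plus 3 SD, cut at about 3.6% in these data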;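 further: 0% = DAX-1 cells with DMSO and 100% = cells lacking DAX-1 with DMSO; higher inhibition means more luminescence from relief of DAX-1 repression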
DAX1 inh-2 – inhibitors of human orphan nuclear receptor DAX1 (NR0B1) | P51843 | HEK293 Gal4-DAX1 luciferase reporter, luminescence | inhibition, % at 6.75 µM | actives 0.99% (n = 340,000) | AID 504766;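 active means inhibition above the mean over all tested compounds plus 3 SD, cut at about 4.2% in these data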;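 further: 0% = DAX1-transfected cells with DMSO and 100% = empty-vector control cells with DMSO; inhibition shows as a rise in luminescence from relieved DAX1 repression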
Target sequence (P51843 207-470 limits assumed): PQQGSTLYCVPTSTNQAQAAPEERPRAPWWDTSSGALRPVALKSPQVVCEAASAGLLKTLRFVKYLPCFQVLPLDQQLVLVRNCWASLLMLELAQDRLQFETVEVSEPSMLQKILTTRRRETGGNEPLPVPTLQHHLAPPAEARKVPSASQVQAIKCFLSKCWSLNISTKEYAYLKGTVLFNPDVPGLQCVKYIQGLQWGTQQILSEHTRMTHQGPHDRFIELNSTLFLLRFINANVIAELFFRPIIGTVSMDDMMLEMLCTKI
* hit, by the source's call.

What do the screens show for `CNCCOc1ccc(Cl)c(Cl)c1`?
ssDAF-12 act: -1; hcDAF-12 act: -1; hgDAF12 agonist: -3; DAX1 inh-1: 0; DAX1 inh-2: 5.3*

What do the screens show for `Cc1ccc(NC(=O)CN2CCN(c3nc(-c4ccccc4)cs3)CC2)cc1C`?
ssDAF-12 act: -1; hcDAF-12 act: -3; hgDAF12 agonist: 4; DAX1 inh-1: 0

How did COc1ccccc1/C=C/C(=O)c1ccccc1 do in these assays?
ssDAF-12 act: 0; hcDAF-12 act: 1; hgDAF12 agonist: 13*; DAX1 inh-1: 0; DAX1 inh-2: 0

How did Cc1cccc(NC(=O)Nc2cnccn2)c1 do in these assays?
ssDAF-12 act: -1; hcDAF-12 act: -2; hgDAF12 agonist: -2; DAX1 inh-1: 0; DAX1 inh-2: 0

What do the screens show for `CC1(c2nnnn2Cc2ccccc2)CCSCC(=O)N1Cc1cccs1` (stereo not given)?
ssDAF-12 act: -1; hcDAF-12 act: 0; hgDAF12 agonist: -1; DAX1 inh-1: 0

Results for C/C(=N/NC(=O)c1ccoc1C)C12CC3CC(CC(C3)C1)C2 ?
ssDAF-12 act: 1; hcDAF-12 act: 4; hgDAF12 agonist: 13*; DAX1 inh-1: 3; DAX1 inh-2: 1

What do the screens show for `CCOC(=O)c1sc(NC(=O)CN2CCN(c3ccc(OC)cc3)CC2)nc1C`?
ssDAF-12 act: 1.8*; hcDAF-12 act: -3; hgDAF12 agonist: -2; DAX1 inh-1: -1; DAX1 inh-2: -1

Results for COCCCNCCOCCOc1ccc(C)cc1Br ?
ssDAF-12 act: 0; hcDAF-12 act: 5.7*; hgDAF12 agonist: 0; DAX1 inh-1: 0; DAX1 inh-2: -1

Results for Cc1nc(NC(=O)c2ccc(Br)o2)sc1C ?
ssDAF-12 act: 0; hcDAF-12 act: 2; hgDAF12 agonist: 10; DAX1 inh-1: 2; DAX1 inh-2: 2

Results for Cc1ccc(N2/C(=N/c3nc(C)cc(C)n3)NC(=O)CC2C(=O)O)cc1 (stereo not given) ?
ssDAF-12 act: 0; hcDAF-12 act: 5.8*; hgDAF12 agonist: 3; DAX1 inh-1: 0; DAX1 inh-2: 0

Results for O=C(CCc1ccccc1)N[C@H]1[C@H](OC(=O)c2ccc3ccccc3n2)CCC[C@@]12C(=O)N(Cc1ccccc1)c1ccccc12 ?
ssDAF-12 act: -1; hcDAF-12 act: -1; hgDAF12 agonist: 1; DAX1 inh-1: 0

What do the screens show for `Cc1ccc2c(c1)c1nc3ccccc3nc1n2C`?
ssDAF-12 act: 1.9*; hcDAF-12 act: 5.9*; hgDAF12 agonist: 5; DAX1 inh-1: 0; DAX1 inh-2: 4.5*

How did Cn1c(CNc2ccccc2F)nc2ccccc21 do in these assays?
ssDAF-12 act: 0; hcDAF-12 act: 5; hgDAF12 agonist: 11*

Results for CCCCCCCCNS(=O)(=O)CC1NCc2ccccc21 (stereo not given) ?
ssDAF-12 act: 0; hcDAF-12 act: 1; hgDAF12 agonist: 3; DAX1 inh-1: 0

How did Cc1cc2nc(/C=C/c3nc4cc(C)c(C)cc4[nH]3)[nH]c2cc1C do in these assays?
ssDAF-12 act: 0; hcDAF-12 act: 0; hgDAF12 agonist: 0; DAX1 inh-1: 0; DAX1 inh-2: 0

How did Cc1nc2c([nH]c3ccccc32)c(=O)n1N do in these assays?
ssDAF-12 act: 1.2*; hcDAF-12 act: 3; hgDAF12 agonist: 2; DAX1 inh-1: 0

What do the screens show for `CSc1nnc2c3cc(F)ccc3n(C)c2n1`?
ssDAF-12 act: 1.0*; hcDAF-12 act: 6; hgDAF12 agonist: 6; DAX1 inh-1: 0; DAX1 inh-2: 0

Results for COCCCN1C(=O)[C@H](CC(=O)NCCCN2CCCC2=O)[C@]2(C(=O)OC)CCCCC=C12 ?
ssDAF-12 act: -1; hcDAF-12 act: 1; hgDAF12 agonist: 0; DAX1 inh-1: 0

What do the screens show for `Cc1ccc(OCC(=O)N2CCc3ccccc32)c([N+](=O)[O-])n1`?
ssDAF-12 act: -2; hcDAF-12 act: 0; hgDAF12 agonist: 11*; DAX1 inh-1: 2; DAX1 inh-2: 0

Results for O=C(NNC(=S)Nc1ccccc1)c1cccc(Br)c1 ?
ssDAF-12 act: 0; hcDAF-12 act: 3; hgDAF12 agonist: 3; DAX1 inh-1: 3; DAX1 inh-2: 1
